High-throughput results (PubChem BioAssay)
Rows were chosen to be rich in hits. Some 4.7% of all compounds tested hit in one or more screens of this group.
ATXN2 expr inh: reduces ATXN2 reporter expression in HEK-293 cells; HEK-293 ATXN2-luciferase reporter, luminescence, 24 h; Potency, µM (doses to about 57 µM), inactives show at the highest dose activity change, negative = inhibition, actives largely listed as inhibitors; actives 0.72% (n = 360,000); AID 1745845; further: potency means the concentration at half of the fitted maximal effect; on the % scale 0 is the no-effect control and ±100 the full control effect; nearly all actives have a fitted effect of over 55% in size
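qHTS (up to 57 uM final) was run with 24 h compound exposure of reporter cells at 37 °C. Each well was multiplexed: SteadyGlo luminescence measured ATXN2-luciferase expression after a fluorogenic Gly-Phe-AFC viability readout (25 uM final).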
DRD3 agonist: activates the human D3 dopamine receptor; P35462; D3R DiscoveRx beta-arrestin cells, luminescence, 90 min; max activation, %; actives 0.58% (n = 410,000); AID 652048; in the data active means max activation above about 30%; further: 0% is about no effect
Target sequence (P35462 whole entry, looked up): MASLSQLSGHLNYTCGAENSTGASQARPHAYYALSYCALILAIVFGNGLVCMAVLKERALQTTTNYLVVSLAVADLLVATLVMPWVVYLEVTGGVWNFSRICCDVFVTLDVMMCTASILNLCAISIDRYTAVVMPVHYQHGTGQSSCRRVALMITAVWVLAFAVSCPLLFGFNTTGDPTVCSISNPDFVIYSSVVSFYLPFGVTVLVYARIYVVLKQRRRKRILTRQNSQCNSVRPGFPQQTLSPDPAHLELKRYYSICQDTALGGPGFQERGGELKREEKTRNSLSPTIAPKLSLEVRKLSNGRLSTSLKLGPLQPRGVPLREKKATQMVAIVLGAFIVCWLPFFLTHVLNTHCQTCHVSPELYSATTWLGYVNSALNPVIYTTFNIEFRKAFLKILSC
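Cells at 1500/well, incubated overnight, then treated with pinned compounds (dopamine as control) for 90 min at 37 degrees C. DiscoveRx reagent added for 30 - 60 minutes at room temperature; luminescence read.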
HepG2 tox: kills HepG2 cells in TGF-b inhibitor counter-screen | HepG2 CAGA-GFP viability, ATP luminescence, 18 h | Potency, µM (titrated, usually from 46.1 µM), without a hit: at the top dose activity change, negative = cytotoxicity, actives largely listed as cytotoxic | actives 0.76% (n = 410,000) | AID 588856; further: potency means the concentration at half of the fitted maximal effect
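CellTiter-Glo luminescence gave cytotoxicity after 18 hours at 37 degrees C. The cells were HepG2 CAGA-GFP in 1% FBS DMEM, stimulated with 500 pg/mL TGF-beta after compound addition. %Activity was normalised to no-cell wells (complete cell-killing) and DMSO (no toxicity), and curves were fitted and classified.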
TGFb inhibitor: inhibitors of TGF-b signaling; HepG2 CAGA-GFP TGF-b/SMAD3 reporter, GFP fluorescence, 18 h; TGF-beta stimulated, 500 pg/mL final; Potency, µM (highest dose often 46.1 µM), for inactives: top-dose activity, negative = inhibition, actives largely listed as inhibitors; actives 1.2% (n = 410,000); AID 588855; further: potency means the concentration at half of the fitted maximal effect; on the % scale 0 is the no-effect control and ±100 the full control effect; nearly all actives have a fitted effect of over 65% in size
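TGF-beta reporter screen: HEPG2 CAGA-GFP, 1% FBS, 500 pg/mL TGF-beta final, 18 h; per-cell GFP summed per well; curves fitted and categorized by class.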
S2 tox: viability counter-screen for ATXN expression inhibitors | S2 cells (HEK-293 line with an ATXN2-luciferase reporter) viability, CellTiter-Fluor protease fluorescence, 24 h | Potency, µM (doses to about 56.7 µM), most hits filed as cytotoxic | actives 0.49% (n = 400,000) | AID 651635; further: potency means the concentration at half of the fitted maximal effect; nearly all actives have a fitted effect of over 40% in size
D3 antag: blocks the human D3 dopamine receptor; actives 2.5% (n = 360,000); D3R cells, DiscoveRx beta-arrestin luminescence, antagonist mode; active compounds read low; max response, negative = inhibition, %; in the data active means max response below about -50%; inconclusive means no clear call, values can overlap the other calls; further: on the % scale 0 is the no-effect control and ±100 the full control effect
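Cells plated overnight at 1500 cells/well, then exposed to library compounds with dopamine controls for 90 minutes at 37 degrees C. DiscoveRx reagent added for 30–60 minutes at room temperature; luminescence read, quantitative HTS format.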
* = called active by the depositor; i = inactive; ? = inconclusive; / = no result given; ! = a repeat was not active. Unless noted, the call rests on the fitted dose curve; in most records, active means well fitted curve in the direction sought with a large enough effect; inconclusive means small, poorly fitted or top-dose-only effect, or another doubt; inactive means no such curve, though single readings can be large; an effect the other way counts as inactive or inconclusive.

SMILES	ATXN2 expr inh	DRD3 agonist	HepG2 tox	TGFb inhibitor	S2 tox	D3 antag
O=C1C2CCCN2C(=O)N1CCCN1CCN(c2cccc(Br)c2)CC1 (stereo unspecified)	-16%	-19	-19%	-11%	i	-78*
CCOC(=O)CC(NCc1ccc(OC)c(OCC)c1)c1ccc(C)cc1 (stereo unspecified)	-9%	-14	7%	-15%	i	-51*
CC(=O)Nc1ccc(S(=O)(=O)N2CCN(Cc3ccncc3)CC2)cc1	-25%	-3	-12%	-14%	i	4
CN(CCCNC(=O)C1CCN(S(=O)(=O)N2CCC3(CC2)OCCO3)CC1)Cc1ccccc1	6%	5	-10%	-2%	i	0
COc1ccccc1-c1noc(CSc2nc3ccc(C)cc3[nH]2)n1	-38%	12	-28%	-13%	?	/
O=[N+]([O-])c1ccc(O)c(/C=N/Nc2ccc(Cl)nn2)c1	?	-31	-44%	?	?	-84*
COc1cc(OC)cc(-c2c(-c3cccs3)c3cc(-c4ccc5[nH]ccc5c4)ccc3n2C)c1	8%	39*	-2%	-1%	i	17
O=C(NC(c1ccccc1)c1ccsc1)C1CCN(Cc2ccc(Oc3ccccc3)cc2)CC1 (stereo unspecified)	-9%	-19	-34%	-10%	?	-100*
CCc1noc(C)c1C(=O)N1CCOc2ccc(CN3CCCC(C(=O)c4cccnc4)C3)cc2C1 (stereo unspecified)	/	/	/	/	i	/
CCOC(=O)c1cccc(NC(=O)c2cc(S(=O)(=O)N3CCCCCC3)cn2C)c1	2%	2	-27%	?	i	/
COc1ccccc1N1CCN(Cc2cnc3ccc(Cl)cn23)CC1	/	-5	-5%	21%	i	-91*
COc1cc2c(cc1OC)CN(CC(O)c1ccccc1)CC2 (stereo unspecified)	-8%	-8	-41%	3%	i	-22
O=C(NCCc1ccccc1)C1CCCN1C(=O)Nc1cccc(Cl)c1 (stereo unspecified)	/	-4	4%	6%	?	-73*
CCc1ccc([C@@H]2CC=C(C(=O)O)[C@H](c3ccc(F)cc3)N2S(=O)(=O)c2ccc(C)cc2)cc1	0%	4	-20%	?	i	-52*
O=C(NNC(=O)c1cccnc1SCc1cccc([N+](=O)[O-])c1)c1ccc(F)cc1	?	-23	9%	-4%	?	-14
O=c1ccc2nc3ccccc3sc-2c1	?	-9	25µM*	20µM*	25µM*	-18
CC(C)OC(=O)c1cccc(C(=O)OCc2ccco2)n1	-3%	-1	7.1µM*	-13%	i	-20
N#Cc1nc(COc2ccc(-c3ccccc3)cc2)oc1N1CCC(C(N)=O)CC1	/	/	-55%	-23%	/	/
CC(C)(C)NC[C@H](O)COc1ccccc1C1CCCC1	/	-25	/	/	?	/
Cc1ccc(C(NC(=O)/C=C\c2ccc3c(c2)OCO3)C(=O)Nc2ccc3c(c2)OCO3)cc1 (stereo unspecified)	-7%	-28	-17%	5%	i	-88*
C=CCCC1CN(CCCC)S(=O)(=O)c2c(F)cccc2O1 (stereo unspecified)	-2%	35*	-32%	-23%	i	23
Cc1cc2c(cc1C1(c3ccc(C(=O)O)cn3)CC1)C(C)(C)CCC2(C)C	11%	/	/	/	/	/
COc1ccccc1N1CCN(C(CNC(=O)C2CCCCC2)c2cccnc2)CC1 (stereo unspecified)	-29%	-14	-9%	?	i	-71*
CC(C)(C)NC(=O)c1cnn(-c2ccccc2)c1C1CCN(C(=O)OC(C)(C)C)CC1	/	3	4%	-2%	/	/
COc1cccc(/C=N/Nc2snc(SC)c2C#N)c1O	-13%	4	-47%	10µM*	i	?
SMILES	ATXN2 expr inh	DRD3 agonist	HepG2 tox	TGFb inhibitor	S2 tox	D3 antag
Cc1cccc(NS(=O)(=O)c2cccc(C(=O)NCC(C)(C)N3CCOCC3)c2)c1	-11%	7	-15%	0%	i	-81*
Cc1ccc(C2=CC(=O)C[C@H](c3ccc4c(c3)OCO4)C2)cc1	12%	-9	-17%	-3%	i	-7
O=C1CC(c2ccco2)Cc2[nH]c(=O)c(C(=O)Nc3ccccc3)cc21 (stereo unspecified)	/	/	-11%	6%	/	/
Cc1ccc(C(=O)CN2C(=O)c3ccccc3S2(=O)=O)cc1	1µM*	16	-22%	2%	i	0
CCCCN(CC)S(=O)(=O)c1ccc(C(=O)Nc2nnc(CSC)o2)cc1	-25%	-8	-36%	-5%	i	-83*
CC1=C(C(=O)OCc2ccc(C)cc2)C(c2ccccc2F)CC(=O)N1 (stereo unspecified)	-16%	3	-38%	11µM*	i	/
Cc1ccc(S(=O)(=O)NC(=O)N[C@@H](C)Cc2ccccc2)cc1	/	6	/	/	/	/
Cc1ccc(S(=O)(=O)NCCCN2CCOCC2)cc1C	-7%	-1	-3%	-17%	i	-67*
CCn1ccc2cc(S(=O)(=O)N3CCCN(C(=O)Nc4ccc(C)cc4Cl)CC3)ccc21	11%	-3	-21%	-11%	?	/
COc1ccc(CCNC(=O)c2coc(=O)c(Br)c2)cc1	?	1	13µM*	18µM*	/	-11
COc1ccc2cc3cc(C(=O)NCCCN4CCc5ccccc5C4)sc3nc2c1	44%	-11	-9%	-5%	i	-65*
